Screening results deposited in PubChem BioAssay by National Center for Advancing Translational Sciences (NCATS).
Hits are enriched below; roughly 12% of the tested compounds scored in any of these assays.
HP1b chromo inh: blocks HP1-beta chromodomain binding to methylated histone tails. AlphaScreen HP1-beta / biotin-H3K9me3 peptide binding. Potency, µM (series often up to 114 µM), without a hit: at the highest dose activity change, negative = inhibition, actives largely listed as inhibitors. AID 540317. actives 0.56% (n = 390,000). P83916; further: nearly all actives have a fitted effect of over 70% in size
Target sequence (P83916 whole entry, looked up): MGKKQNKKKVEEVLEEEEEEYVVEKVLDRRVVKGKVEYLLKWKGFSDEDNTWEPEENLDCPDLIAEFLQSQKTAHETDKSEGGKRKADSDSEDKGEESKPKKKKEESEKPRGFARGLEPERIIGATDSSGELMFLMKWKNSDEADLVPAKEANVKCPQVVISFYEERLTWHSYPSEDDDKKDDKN
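Compound inhibition of the preformed complex between 50 nM HP1-beta and 50 nM biotinylated H3K9me3 peptide was read by AlphaScreen. Buffer was PBS pH 7.4 with 0.01% Tween-20. Incubations ran 30 min at room temperature, with 10 ug/mL donor/acceptor beads.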
G9a block: G9a (human) methyltransferase inhibition | Q96KQ7 | G9a H3K9 monomethylation, AlphaScreen, 2 h | Potency, µM (titrated, usually from 102 µM), without a hit: at the highest dose activity, negative = inhibition, actives largely listed as inhibitors | actives 8.8% (n = 350,000) | AID 504332; further: on the % scale 0 is the no-effect control and ±100 the full control effect; nearly all actives have a fitted effect of over 75% in size
Target sequence (Q96KQ7 913-1193 limits assumed): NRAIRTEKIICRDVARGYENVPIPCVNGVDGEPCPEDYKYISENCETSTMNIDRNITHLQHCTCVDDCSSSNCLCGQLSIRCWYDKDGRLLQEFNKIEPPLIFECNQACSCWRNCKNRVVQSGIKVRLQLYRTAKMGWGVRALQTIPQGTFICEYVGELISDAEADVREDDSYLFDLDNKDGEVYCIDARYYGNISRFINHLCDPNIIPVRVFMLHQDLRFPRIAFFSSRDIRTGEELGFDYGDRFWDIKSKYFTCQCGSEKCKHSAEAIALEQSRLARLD
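Step 1: enzyme (final 20 nM) with compound, 15 min RT. Step 2: substrate peptide 500 nM and SAM 20 uM, 2 h RT. Step 3: anti-H3K9me1 antibody and AlphaScreen beads, 10 min, then plate read.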
Sfp PPTase inh: Sfp phosphopantetheinyl transferase inhibition; Potency, µM, inactives show largest response in the series, negative = inhibition, most hits filed as inhibitors; actives 3.5% (n = 310,000); Biochemical Sfp PPTase activity, qHTS; AID 1490;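 further: the enzyme is Sfp with the accession as filed and its product quenches rhodamine fluorescence; 0% = enzyme reaction without inhibitor and -100% = no enzyme wells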
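Sfp 15 nM + cpd, 15 min RT; start w/ rhodamine-CoA 5 uM, BHQ-2-YbbR 12.5 uM (final); 50 mM Hepes pH 7.6, 10 mM MgCl2, 0.01% NP-40, 0.01% BSA; read 525/598 nm at 0 and 30 min.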
JMJD2A Tudor inh: inhibitors of human JMJD2A Tudor domain | Potency, µM (titrated, usually from 114 µM), for inactives: at the highest dose activity change, negative = inhibition, hits mostly inhibitors | O75164 | AlphaScreen JMJD2A-Tudor / H3K4me3 peptide binding | actives 4.4% (n = 390,000); further: on the % scale 0 is the no-effect control and ±100 the full control effect; nearly all actives have a fitted effect of over 50% in size
BAZ2B inh: BAZ2B (human) inhibition; AlphaScreen BAZ2B-H3K14Ac peptide displacement; Potency, µM (titrated, usually from 114 µM), for inactives: top-dose activity change, negative = inhibition, most hits filed as inhibitors; actives 4.4% (n = 360,000); AID 504333; further: on the % scale 0 is the no-effect control and ±100 the full control effect; nearly all actives have a fitted effect of over 60% in size
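AlphaScreen displacement of biotin-H3(5-23)K14Ac peptide (50 nM final) from BAZ2B (50 nM final) in PBS pH 7.4, 0.01% Tween-20; complex preformed 30 min RT, then compounds (top 110 uM) 30 min RT, beads 20 min dark.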
An asterisk follows results filed as active; ! = a repeat was not active; [ ] = remark or other dose. The call rests on the fitted dose curve; in most records, active means well fitted curve in the direction sought with a large enough effect; inconclusive means small, poorly fitted or top-dose-only effect, or another doubt; inactive means no such curve, though single readings can be large; an effect the other way counts as inactive or inconclusive. Potency means the concentration at half of the fitted maximal effect.

Results for S=C(c1nc2ccccc2[nH]1)N1CCOCC1 ?
HP1b chromo inh: inconclusive; G9a block: 1.6µM*; Sfp PPTase inh: 25µM*; JMJD2A Tudor inh: -53%; BAZ2B inh: 10%

How did CCOC(=O)C1=C(CS(=O)(=O)c2ccc(F)c(C)c2)NC(=O)NC1c1ccc(O)c(O)c1 (stereo not drawn) do in these assays?
HP1b chromo inh: 22%; G9a block: 25µM*; Sfp PPTase inh: -27%; JMJD2A Tudor inh: -21%; BAZ2B inh: inconclusive

How did O=C(O)c1cc(O)c2c(c1)[O][Bi][O]2 do in these assays?
G9a block: 1µM*; Sfp PPTase inh: inconclusive

How did COc1ccc(NS(=O)(=O)c2cc(NC(=O)c3cccnc3Cl)ccc2N2CCCC2)cc1 do in these assays?
HP1b chromo inh: 17%; G9a block: 45µM*; Sfp PPTase inh: 9%; JMJD2A Tudor inh: inconclusive; BAZ2B inh: -30%

What do the screens show for `O=C(O)c1cn[nH]c1-n1cnnn1`?
HP1b chromo inh: 15%; G9a block: 50µM*; Sfp PPTase inh: -4%; JMJD2A Tudor inh: inconclusive; BAZ2B inh: -1%

How did O=C(Nc1ccc(O)c2c(=O)cc(-c3ccccc3Cl)oc12)c1ccc(Br)cc1 do in these assays?
G9a block: 7%[59 µM]; Sfp PPTase inh: -1%

What do the screens show for `Cc1ccc(/C=N/n2c(COc3ccccc3)n[nH]c2=S)s1`?
HP1b chromo inh: -5%; G9a block: 4%[0.501 µM]; Sfp PPTase inh: 15%; JMJD2A Tudor inh: 56µM*; BAZ2B inh: inconclusive

What do the screens show for `Cc1c(C)n(Cc2ccccc2)c2ccc(C(=O)N3CCN(c4ccc(F)cc4)CC3)cc12`?
HP1b chromo inh: -9%; G9a block: inconclusive; JMJD2A Tudor inh: inconclusive; BAZ2B inh: -38%

How did CCOC(=O)C1CCN(CCCSc2ccc(C)cc2)CC1 do in these assays?
HP1b chromo inh: 29%; JMJD2A Tudor inh: -18%

What do the screens show for `CN1CCc2[nH]c3ccc(Cl)cc3c2C1`?
HP1b chromo inh: 15%[57 µM]; JMJD2A Tudor inh: -11%[57.1 µM]

How did Cc1cc(C)cc(OCC(=O)N/N=C/c2ccco2)c1 do in these assays?
HP1b chromo inh: 17%; G9a block: -8%; Sfp PPTase inh: 14%; JMJD2A Tudor inh: 2%; BAZ2B inh: -16%

Results for CN(c1ccccc1)c1ncccn1 ?
HP1b chromo inh: 39%; JMJD2A Tudor inh: 0%

What do the screens show for `O=C(Nc1nnc(SCc2cccnc2)s1)C1CC(=O)N(c2ccc(F)cc2)C1` (stereo not drawn)?
HP1b chromo inh: 22%; G9a block: 40µM*; Sfp PPTase inh: -21%; JMJD2A Tudor inh: -23%; BAZ2B inh: -24%

Results for CC(C)c1ccc(NC(=O)c2cc(S(=O)(=O)NCc3ccccc3Cl)ccc2F)cc1 ?
HP1b chromo inh: 13%; G9a block: -3%[59 µM]; JMJD2A Tudor inh: -27%; BAZ2B inh: 3%

What do the screens show for `CC(=O)Nc1ccc2c(c1)C(=O)c1ccccc1C2=O`?
HP1b chromo inh: 8%; G9a block: -33%[59 µM]; Sfp PPTase inh: -9%; JMJD2A Tudor inh: -15%; BAZ2B inh: -28%

What do the screens show for `O=[N+]([O-])c1cccc(-n2cccc2/C=N/Nc2nc(N3CCCCC3)nc(N3CCCCC3)n2)c1`?
HP1b chromo inh: inconclusive; G9a block: 32µM*; Sfp PPTase inh: -2%; JMJD2A Tudor inh: inconclusive

How did Cc1c(Cl)cccc1NC(=O)CSc1nnc(C)n1-c1ccccc1 do in these assays?
HP1b chromo inh: 26%; G9a block: 7%[59 µM]; Sfp PPTase inh: 7%; JMJD2A Tudor inh: -14%

Results for COc1ccc(C(C)=O)cc1CC(=O)Nc1ccc2c(c1)CCC2 ?
HP1b chromo inh: -17%; G9a block: inconclusive; Sfp PPTase inh: 11%; JMJD2A Tudor inh: -22%; BAZ2B inh: -2%

How did C/C(=N/NC(=O)CNC(=O)/C=C/c1ccco1)c1ccc(Cl)cc1 do in these assays?
HP1b chromo inh: 22%; G9a block: -38%; Sfp PPTase inh: inconclusive; JMJD2A Tudor inh: -30%; BAZ2B inh: 56µM*

What do the screens show for `O=C(NNC(=O)C1C2C=CC(C2)C1C(=O)O)c1ccccc1O` (stereo not drawn)?
HP1b chromo inh: 37%; G9a block: -8%; Sfp PPTase inh: inconclusive; JMJD2A Tudor inh: -17%; BAZ2B inh: 50µM*

What do the screens show for `Cc1cccc(C)c1Nc1nnc(SC/C(O)=C(\C#N)c2nc3ccccc3[nH]2)s1`?
HP1b chromo inh: 2%; G9a block: 14µM*; Sfp PPTase inh: 0%; JMJD2A Tudor inh: -26%; BAZ2B inh: -2%

Results for Cc1ccc2cc(CN(c3ccccc3C)S(=O)(=O)c3ccccc3)c(=O)[nH]c2c1 ?
HP1b chromo inh: 12%; G9a block: -5%; Sfp PPTase inh: 6%; JMJD2A Tudor inh: -28%; BAZ2B inh: -11%[57.1 µM]

How did COc1ccc(C(=O)c2c(C(F)(F)F)oc3c2C(=O)c2ccccc2C3=O)cc1OC do in these assays?
HP1b chromo inh: inconclusive; G9a block: 14µM*; Sfp PPTase inh: -6%; JMJD2A Tudor inh: inconclusive; BAZ2B inh: inconclusive

How did O=C(/C=C/c1ccc([N+](=O)[O-])cc1)/C=C/c1ccco1 do in these assays?
G9a block: 10µM*; Sfp PPTase inh: 50µM*; BAZ2B inh: 28µM*

What do the screens show for `COc1cccc(C2c3c(oc4ccccc4c3=O)C(=O)N2CCCN2CCOCC2)c1` (stereo not drawn)?
HP1b chromo inh: 47%; G9a block: 50µM*; Sfp PPTase inh: 12%; JMJD2A Tudor inh: -9%; BAZ2B inh: 0%

How did COC(=O)N/N=C(\C)c1ccc(OC(F)F)cc1 do in these assays?
HP1b chromo inh: 30%; G9a block: -12%; Sfp PPTase inh: 7%; JMJD2A Tudor inh: -3%[57.1 µM]; BAZ2B inh: -8%

Results for COc1ccc(NCc2ccsc2)cc1 ?
HP1b chromo inh: -19%; G9a block: 35µM*; Sfp PPTase inh: -8%; JMJD2A Tudor inh: 56µM*; BAZ2B inh: 18µM*

How did CCOC(=O)C1=C(C)N=c2s/c(=C\c3cccc(OCC(=O)O)c3)c(=O)n2C1c1ccccc1OC (stereo not drawn) do in these assays?
HP1b chromo inh: -14%; G9a block: 40µM*; Sfp PPTase inh: 79µM*; JMJD2A Tudor inh: inconclusive; BAZ2B inh: 50µM*

What do the screens show for `O=C(NNC(=O)c1ccc(Cn2cccn2)o1)NC12CC3CC(CC(C3)C1)C2`?
HP1b chromo inh: 28%; G9a block: 15%; Sfp PPTase inh: 8%; JMJD2A Tudor inh: -11%; BAZ2B inh: -4%
